Screening results deposited in PubChem BioAssay by several laboratories.
A selection: hits, their analogues and other compounds. The true share with any hit is near 3.2%.
SKN-1 block = C. elegans SKN-1 inhibition; AID 624304; inhibition, % at 21.8 µM; 360,000 compounds, 0.49% hits; C. elegans VP596 Pgst-4::GFP/RFP ratio, acrylamide-induced, 24 h;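 active means interference check ratio from 0.5 to 1.5 plus GFP to RFP signal ratio inhibition reaching or exceeding a fixed threshold, cut at about 30% in these data, passing the limit was not always enough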
MEKK2 WT-MEK5 = raises or lowers MEK5 binding to wildtype human MEKK2 PB1 domain | bead flow cytometry, Alexa488-MEK5 binding to MEKK2 WT; actives lie on both sides | binding response (% of control), % at 10 µM | 290,000 compounds, 1.1% hits | AID 1531; in the data active means binding response below about 67% or above about 130%
CendR NRP1 mod = modulators of CendR peptide binding to human neuropilin-1 | O14786 | FAM-RPARPAR peptide binding to NRP-1, fluorescence polarization | inhibition, % at 25 µM | 360,000 compounds, 0.85% hits;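 active means inhibition or corrected inhibition above about 18%, plus a signal ratio from 0.5 to 1.5, limit read from the data, passing the limit was not always enough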
MEKK2 mut-MEK5 = signal of MEK5 binding to mutant human MEKK2 PB1 domain; 290,000 compounds, 0.35% hits; percent response, % at 10 µM; bead flow cytometry, Alexa488-MEK5 binding to MEKK2 mutant; in the data active means percent response above about 24%, passing the limit was not always enough
MEKK3 PB1 HTS = MEKK3-MEK5 PB1 interaction, increase or decrease; 290,000 compounds, 1.4% hits; Q99759; binding response (% of control), % at 10 µM; bead-based flow cytometry, Alexa488-MEK5 binding to MEKK3; actives lie on both sides; 0 = blocked by unlabeled MEK5, 100 = vehicle;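 active means binding response more than 3 SD above or below the average of its plate-row segment, actives on both sides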;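 further: Alexa488 bead fluorescence after subtracting the streptavidin-only scavenger bead signal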
Target sequence (Q99759 whole entry, looked up): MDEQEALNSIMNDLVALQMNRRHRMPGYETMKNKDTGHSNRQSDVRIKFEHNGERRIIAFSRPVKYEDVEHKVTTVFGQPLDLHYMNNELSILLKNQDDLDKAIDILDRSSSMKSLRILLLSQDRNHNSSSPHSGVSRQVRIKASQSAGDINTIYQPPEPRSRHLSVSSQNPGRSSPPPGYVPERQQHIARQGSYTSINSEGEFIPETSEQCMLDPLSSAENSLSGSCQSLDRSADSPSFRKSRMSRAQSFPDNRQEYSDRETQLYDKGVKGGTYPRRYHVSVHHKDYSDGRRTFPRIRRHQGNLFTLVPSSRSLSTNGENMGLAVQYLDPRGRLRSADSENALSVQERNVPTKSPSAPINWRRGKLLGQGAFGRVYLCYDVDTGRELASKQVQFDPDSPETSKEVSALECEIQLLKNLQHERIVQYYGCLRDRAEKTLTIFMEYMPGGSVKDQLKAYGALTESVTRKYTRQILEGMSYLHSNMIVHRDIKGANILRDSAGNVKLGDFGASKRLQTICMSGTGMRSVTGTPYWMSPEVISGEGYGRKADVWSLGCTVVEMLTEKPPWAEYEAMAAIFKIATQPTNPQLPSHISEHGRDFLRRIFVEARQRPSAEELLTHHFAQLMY
Numbers stand for hits; . = inactive; / = no result given; + = active, no number; [ ] = dose if it differs, or a comment.

SMILES | SKN-1 block | MEKK2 WT-MEK5 | CendR NRP1 mod | MEKK2 mut-MEK5 | MEKK3 PB1 HTS
CC1(C)CCCN(C(=O)c2ccc3c(c2NCCO)C(=O)c2ccccc2C3=O)C1 | . | . | 27.5 | . | .
O=C(CN1CCN(S(=O)(=O)c2ccccc2)CC1)Nc1ccnn1C1CCCC1 | . | / | . | / | /
COC1=CC(=O)OC(c2ccc(C(F)(F)F)cc2)C1 (stereo not drawn) | . | / | 26 | / | /
CCc1ccc([C@@H]2C[C@H]3[C@@H](CN2S(=O)(=O)c2ccc(C)cc2)C(=O)C[C@@H](c2ccc(C)cc2)N3S(=O)(=O)c2ccc(C)cc2)cc1 | . | / | . | / | /
Cc1onc(-c2c(F)cccc2Cl)c1C(=O)Nc1nc2ccccc2[nH]1 | 42 | . | . | . | .
CCCCC(=O)N(C)c1c(CC)nc2c(OCc3cccc(Cl)c3)cccn12 | . | / | . | / | /
O=[N+]([O-])c1ccc(-n2nncc2-c2ccc(Cl)cc2)cc1 | . | . | . | . | .
Cc1ccc(CNC(=O)c2ccc3c(c2)S(=O)(=O)c2ccccc2C3=O)o1 | . | . | . | . | .
O=C(c1ccc(-c2nnc(Nc3cccc(Cl)c3)c3ccccc23)cc1)N1C[C@H]2C[C@H](C1)c1cccc(=O)n1C2 | . | . | . | . | .
O=S(=O)(c1ccccc1)C1CC1(c1ccccc1)c1ccccc1 (stereo not drawn) | . | / | . | / | /
Cc1c(C#N)c(O)n(CCO)c(=O)c1N=Nc1ccc2c(c1)COC2=O | 48 | . | . | . | .
O=C(COC(=O)C1CC1)Nc1ccc(OC(F)F)cc1 | . | . | 46 | . | .
Cc1ccc(-c2nc3c(C)cc(Br)cn3c2Cc2ccsc2)cc1 | . | / | . | / | /
Cn1ccnc1SCC(=O)Nc1ccc([N+](=O)[O-])cn1 | . | . | . | . | .
COc1cccc(-c2ccc(NC(=O)C3CCCN(Cc4cnn(C)c4)C3)cc2)c1 (stereo not drawn) | . | . | . | . | .
C=C[C@]12CC[C@H](OC(C)=O)CC1=CCC1C2CC[C@@]2(C)C1CCC21OCCO1 (stereo partly drawn) | . | / | 22 | / | /
CC1CCCN(C(=O)c2ccc3c(c2NCCO)C(=O)c2ccccc2C3=O)C1 (stereo not drawn) | . | . | 18.8 | . | .
Clc1ccc(-c2cc(CSc3ccccc3)on2)cc1 | 45 | . | . | . | .
CCOC(=O)C1CCCN(CCC(=O)Nc2cc(C)ccc2C)C1 (stereo not drawn) | . | . | . | . | .
CC1CCc2c(sc3ncnc(SCC(=O)N(C)C4CCS(=O)(=O)C4)c23)C1 (stereo not drawn) | . | / | . | / | /
C[C@@H]1CCCCO[C@@H](CN(C)S(=O)(=O)c2cn(C)cn2)[C@@H](C)CN([C@H](C)CO)C(=O)c2cc(N(C)C)ccc2O1 | . | / | . | / | /
O=C(NN=C1CCCCCCCCCCC1)c1ccccc1F | . | . | 28.5 | . | .
Clc1ccccc1-c1ccc(CN2CCN(c3ccccc3)CC2)o1 | 38 | / | . | / | /
Cc1cc(Br)cn2c(Cc3ccsc3)c(-c3ccccc3)nc12 | 37 | / | . | / | /
COc1ccc(NC(=O)c2cc(C3CCCCN3S(=O)(=O)c3ccccc3)on2)c(C)c1 (stereo not drawn) | . | / | . | / | /
SMILES | SKN-1 block | MEKK2 WT-MEK5 | CendR NRP1 mod | MEKK2 mut-MEK5 | MEKK3 PB1 HTS
CCOC(=O)c1c(-c2cccs2)csc1NC(=O)CN1CC(C)OC(C)C1 (stereo not drawn) | 37 | . | . | . | .
CN(Cc1ccccc1)C(=O)c1csc([C@@H]2C[C@H](O)[C@@H](CO)O2)n1 | . | / | . | / | /
CCN(CC)C(=O)Cn1cc(S(=O)(=O)Cc2cccc([N+](=O)[O-])c2)c2ccccc21 | . | . | 24.4 | . | .
Cc1noc(C)c1S(=O)(=O)N(C)C[C@H]1OCCCC[C@@H](C)Oc2ccc(NS(=O)(=O)c3cn(C)cn3)cc2C(=O)N([C@H](C)CO)C[C@@H]1C | . | / | 26 | / | /
CN(CCN1CCOCC1)C(=O)c1cc(COc2ccc(F)c(F)c2)on1 | . | . | . | . | .
Cn1nc(C(C)(C)C)cc1C(=O)NN1CCOCC1 | . | . | . | . | .
CCCC(=O)N1CCCC(c2cc(C(=O)NCc3ccc(F)cc3)no2)C1 (stereo not drawn) | . | / | . | / | /
CCC(C)Nc1nc(-c2c[nH]c3ccccc23)cs1 (stereo not drawn) | . | -19.0 | . | . | 78.0[inhibitor]
COc1ccc(Br)c(Cn2c(C)c(C(=O)NCc3ccc(F)cc3)sc2=O)c1 | . | / | . | / | /
COc1ccc(-c2cnc(N)n2CC2CCCO2)cc1 (stereo not drawn) | . | -6.0 | . | . | .
CCCCOc1ccc(C(=O)NC)cc1 | 28.4 | . | . | . | .
CC(=O)Oc1ccc(Cl)cc1CN(C(C)=O)C1CCCCC1 | . | / | . | / | /
CCOC(=O)CCNC(=O)N1CCCC(N(C)CCc2ccc(OC)c(OC)c2)C1 (stereo not drawn) | . | . | . | . | .
CCCCOc1ccc(C(=O)N/C(=C/C=C/c2ccccc2)C(=O)NCCO)cc1 | . | . | . | . | .
CSC1=C(C#N)C(c2ccc(Cl)cc2)C2=C(CC(C)(C)CC2=O)N1 (stereo not drawn) | 35 | . | . | . | .
O=C(CNC(=O)c1ccccc1)Oc1cccc(Cl)c1 | . | / | . | / | /
CC(=O)c1ccc(NC(=O)C(C)N2CCN(C/C=C/c3ccccc3)CC2)cc1 (stereo not drawn) | . | . | . | + | 191
C[C@@H]1CN([C@@H](C)CO)S(=O)(=O)c2ccc(Br)cc2O[C@@H]1CN(C)C(=O)C1CC1 | . | / | . | / | /
N#Cc1nc(-c2ccc(F)cc2)oc1NCc1cccc2c1OCO2 | . | . | . | . | .
OCCCNc1ncnc2c1ncn2[C@H]1CN(Cc2ccc3c(c2)OCO3)C[C@@H](CO)O1 | . | / | . | / | /
O=C1OC(c2ccccc2)(N(Nc2ccccc2)c2ccccc2)c2ccccc21 (stereo not drawn) | . | / | . | / | /
N#Cc1c2ccc(O)cc2n2ccccc12 | . | . | 31 | . | .
COc1ccc(NS(=O)(=O)c2ccc3c(c2)n(C)c(=O)n3C)cc1 | 37 | . | . | . | .
CN(C(=O)c1ccc(NC(=O)Cc2ccc(NC(=O)C3CCCN(C(=O)CCc4ccccc4)C3)cc2)cc1)C1CC1 (stereo not drawn) | . | / | . | / | /
COc1ccc(CCC(=O)Nc2ccc3c(c2)OCO3)cc1OC | . | . | . | . | .
SMILES | SKN-1 block | MEKK2 WT-MEK5 | CendR NRP1 mod | MEKK2 mut-MEK5 | MEKK3 PB1 HTS
CC1CCN(S(=O)(=O)N2CCN(C(=O)c3ccc4c(c3)OCO4)CC2)CC1 | . | . | . | . | .
COCC(=O)NCc1ccc2c(c1)cc(C)n2C | 47 | . | . | . | .
CS(=O)(=O)Nc1ccc(C(=O)CC(=O)Nc2ccc([N+](=O)[O-])cc2)cc1 | . | . | . | . | .
COC(=O)c1ccc2nc(-c3ccc(C)cc3)c(Cc3cccc(F)c3)n2c1 | 40.6 | / | . | / | /
Cc1ccc(C(=O)CCC(=O)Nc2cccc(C(F)(F)F)c2)cc1 | . | . | 26 | . | .
Cc1cccc(CN2C(=O)/C(=C\c3ccc(C(=O)NCCN4CCOCC4)cc3)Sc3ccccc32)c1 | . | . | . | . | .
COc1ccc(C2CC(=O)Oc3cc(OC)ccc32)cc1 (stereo not drawn) | . | / | . | / | /
CCOC(=O)c1c(C)[nH]c(C(=O)COC(=O)c2oc3ccc(OC)cc3c2C)c1C | 37 | . | . | . | .
O=C(NCc1nc2ccccc2[nH]1)C1=C[C@H](C2CCCCC2)C[C@H](OCc2ccc(CO)cc2)O1 | 39 | . | . | . | .
Cc1ccc(N=C2NC(=O)/C(=C\c3ccsc3)S2)c(C)c1 | . | . | 26 | . | .
CCCC(C)NC(=O)CN(Cc1ccco1)S(=O)(=O)c1ccccc1 (stereo not drawn) | . | / | 22.8 | / | /
CC1(OC(=O)C2CCCC2)C(=O)C=C2C=C3CCCN3C=C2C1=O (stereo not drawn) | / | . | / | . | .
